Screen size: about 5,500 compounds; about 2,000 (36%) were called active. Not shown: some 18% with an inconclusive outcome. Rule as the data show it: active = normalized growth mostly below about 0.91 (no sharp cut-off); inconclusive = no clear call, values can overlap the other calls; inactive = mostly above about 0.92. Some of the results follow.
Test: chemical genetic growth profiling, strain panel (AID 1159580);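 also: tested at 20 µM; growth read once vehicle control cultures reached saturation at 30 °C; 1 = growth at the plate median or of vehicle wells; lower values mean less growth of the strain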
Conditions: growth OD

Measured: normalized growth

Cc1cc(CC(=O)O)n(C)c1C(=O)c1ccc(Cl)cc1
active: S. cerevisiae deletion strains, locus YNL307C, strain MCK1, stronger effect = lower value 0.901
inactive: S. cerevisiae deletion strains, locus YJR075W, strain HOC1, stronger effect = lower value 1 | S. cerevisiae deletion strains, locus YKL009W, strain mrt4, stronger effect = lower value 0.962 | S. cerevisiae deletion strains, locus YKL068W, stronger effect = lower value 1 | S. cerevisiae deletion strains, locus YKL085W, strain MDH1 (second series), stronger effect = lower value 0.994 | S. cerevisiae deletion strains, locus YKL085W, strain MDH1, stronger effect = lower value 0.994 | S. cerevisiae deletion strains, locus YKL160W, strain elf1, stronger effect = lower value 1.05 | S. cerevisiae deletion strains, locus YKL190W, strain CNB1, stronger effect = lower value 1.01 | S. cerevisiae deletion strains, locus YKR001C, strain vps1, stronger effect = lower value 1.03 | S. cerevisiae deletion strains, locus YKR026C, strain gcn3, stronger effect = lower value 1.03 | S. cerevisiae deletion strains, locus YKR091W, strain srl3, stronger effect = lower value 1.02 | S. cerevisiae deletion strains, locus YLL001W, strain dnm1, stronger effect = lower value 1 | S. cerevisiae deletion strains, locus YLL026W, stronger effect = lower value 1.05 | S. cerevisiae deletion strains, locus YLL041C, strain sdh2, stronger effect = lower value 1.02 | S. cerevisiae deletion strains, locus YLR027C, strain aat2, stronger effect = lower value 1.03 | S. cerevisiae deletion strains, locus YLR039C, strain RIC1, stronger effect = lower value 1 | S. cerevisiae deletion strains, locus YLR058C, strain SHM2, stronger effect = lower value 0.996 | S. cerevisiae deletion strains, locus YLR102C, strain apc9, stronger effect = lower value 1.01 | S. cerevisiae deletion strains, locus YLR113W, strain HOG1, stronger effect = lower value 1.01 | S. cerevisiae deletion strains, locus YLR221C, strain rsa3, stronger effect = lower value 1.01 | S. cerevisiae deletion strains, locus YLR258W, strain gsy2, stronger effect = lower value 1.04 | S. cerevisiae deletion strains, locus YLR262C, strain YPT6 (second series), stronger effect = lower value 1.01 | S. cerevisiae deletion strains, locus YLR262C, strain YPT6, stronger effect = lower value 1.01 | S. cerevisiae deletion strains, locus YLR268W, strain sec22, stronger effect = lower value 0.997 | S. cerevisiae deletion strains, locus YLR320W, strain mms22, stronger effect = lower value 0.994 | S. cerevisiae deletion strains, locus YLR330W, strain CHS5, stronger effect = lower value 0.992 | S. cerevisiae deletion strains, locus YLR342W, strain FKS1 (second series), stronger effect = lower value 0.937 | S. cerevisiae deletion strains, locus YLR342W, strain FKS1, stronger effect = lower value 1.01 | S. cerevisiae deletion strains, locus YLR357W, strain rsc2, stronger effect = lower value 0.995 | S. cerevisiae deletion strains, locus YLR370C, strain arc18, stronger effect = lower value 1.04 | S. cerevisiae deletion strains, locus YLR371W, strain rom2, stronger effect = lower value 1.02 | S. cerevisiae deletion strains, locus YLR384C, strain iki3, stronger effect = lower value 1.04 | S. cerevisiae deletion strains, locus YLR418C, strain cdc73, stronger effect = lower value 0.99 | S. cerevisiae deletion strains, locus YML016C, strain PPZ1, stronger effect = lower value 0.994 | S. cerevisiae deletion strains, locus YML032C, strain rad52, stronger effect = lower value 1.02 | S. cerevisiae deletion strains, locus YML120C, strain ndi1, stronger effect = lower value 1.02 | S. cerevisiae deletion strains, locus YML124C, strain tub3, stronger effect = lower value 1.01 | S. cerevisiae deletion strains, locus YMR058W, strain fet3, stronger effect = lower value 1.03 | S. cerevisiae deletion strains, locus YMR078C, strain ctf18, stronger effect = lower value 1.01 | S. cerevisiae deletion strains, locus YMR125W, strain sto1, stronger effect = lower value 1.03 | S. cerevisiae deletion strains, locus YMR129W, stronger effect = lower value 1.02 | S. cerevisiae deletion strains, locus YMR205C, strain PFK2, stronger effect = lower value 1.02 | S. cerevisiae deletion strains, locus YMR223W, strain ubp8, stronger effect = lower value 0.994 | S. cerevisiae deletion strains, locus YMR231W, strain pep5, stronger effect = lower value 1.03 | S. cerevisiae deletion strains, locus YMR263W, strain SAP30, stronger effect = lower value 0.993 | S. cerevisiae deletion strains, locus YMR307W, strain GAS1, stronger effect = lower value 0.947 | S. cerevisiae deletion strains, locus YNL067W, strain RPL9B, stronger effect = lower value 0.997 | S. cerevisiae deletion strains, locus YNL071W, strain lat1, stronger effect = lower value 1.02 | S. cerevisiae deletion strains, locus YNL128W, strain TEP1, stronger effect = lower value 1.01 | S. cerevisiae deletion strains, locus YNL153C, strain GIM3, stronger effect = lower value 0.991 | S. cerevisiae deletion strains, locus YNL183C, strain NPR1, stronger effect = lower value 0.963 | S. cerevisiae deletion strains, locus YNL209W, strain ssb2, stronger effect = lower value 1.05 | S. cerevisiae deletion strains, locus YNL233W, strain BNI4, stronger effect = lower value 0.993 | S. cerevisiae deletion strains, locus YNL248C, strain rpa49, stronger effect = lower value 1.02 | S. cerevisiae deletion strains, locus YNL250W, strain rad50, stronger effect = lower value 1.01 | S. cerevisiae deletion strains, locus YNL271C, strain bni1, stronger effect = lower value 1.01 | S. cerevisiae deletion strains, locus YNL298W, strain CLA4, stronger effect = lower value 0.998 | S. cerevisiae deletion strains, locus YNL322C, strain KRE1 (second series), stronger effect = lower value 1.02 | S. cerevisiae deletion strains, locus YNL322C, strain KRE1, stronger effect = lower value 1.01 | S. cerevisiae deletion strains, locus YNR049C, strain mso1, stronger effect = lower value 1.02 | S. cerevisiae deletion strains, locus YNR052C, strain pop2, stronger effect = lower value 1.01 | S. cerevisiae deletion strains, locus YOL006C, strain TOP1, stronger effect = lower value 0.895 | S. cerevisiae deletion strains, locus YOL012C, strain htz1 1.55 | S. cerevisiae deletion strains, locus YOL147C, strain pex11, stronger effect = lower value 1.02 | S. cerevisiae deletion strains, locus YOR001W, strain rrp6, stronger effect = lower value 1.01 | S. cerevisiae deletion strains, locus YOR061W, strain CKA2, stronger effect = lower value 1.01 | S. cerevisiae deletion strains, locus YOR069W, strain VPS5, stronger effect = lower value 1 | S. cerevisiae deletion strains, locus YOR070C, strain gyp1, stronger effect = lower value 1.02 | S. cerevisiae deletion strains, locus YOR080W, strain dia2, stronger effect = lower value 1.03 | S. cerevisiae deletion strains, locus YOR083W, strain WHI5, stronger effect = lower value 1.04 | S. cerevisiae deletion strains, locus YOR106W, strain vam3, stronger effect = lower value 1.05 | S. cerevisiae deletion strains, locus YOR136W, strain idh2, stronger effect = lower value 1.02 | S. cerevisiae deletion strains, locus YOR144C, strain elg1, stronger effect = lower value 1.01 | S. cerevisiae deletion strains, locus YOR184W, strain ser1, stronger effect = lower value 0.983 | S. cerevisiae deletion strains, locus YOR231W, strain MKK1, stronger effect = lower value 1.01 | S. cerevisiae deletion strains, locus YOR265W, strain rbl2, stronger effect = lower value 1.05 | S. cerevisiae deletion strains, locus YOR270C, strain vph1, stronger effect = lower value 1.05 | S. cerevisiae deletion strains, locus YOR290C, strain snf2, stronger effect = lower value 1.06 | S. cerevisiae deletion strains, locus YOR316C, strain cot1, stronger effect = lower value 1.01 | S. cerevisiae deletion strains, locus YPL051W, strain arl3, stronger effect = lower value 1.04 | S. cerevisiae deletion strains, locus YPL055C, strain LGE1, stronger effect = lower value 1 | S. cerevisiae deletion strains, locus YPL078C, strain atp4, stronger effect = lower value 1.04 | S. cerevisiae deletion strains, locus YPL106C, strain sse1, stronger effect = lower value 1.04 | S. cerevisiae deletion strains, locus YPL240C, strain hsp82, stronger effect = lower value 1.03 | S. cerevisiae deletion strains, locus YPL241C, strain CIN2, stronger effect = lower value 0.996 | S. cerevisiae deletion strains, locus YPL256C, strain CLN2, stronger effect = lower value 1.02 | S. cerevisiae deletion strains, locus YPR119W, strain clb2, stronger effect = lower value 1.01 | S. cerevisiae deletion strains, locus YPR141C, strain kar3, stronger effect = lower value 1.01 | S. cerevisiae deletion strains, locus YPR163C, strain tif3, stronger effect = lower value 1.01 | S. cerevisiae deletion strains, locus YPR167C, strain met16, stronger effect = lower value 1 | S. cerevisiae deletion strains, strain wtn01, stronger effect = lower value 1.01 | S. cerevisiae strains, strain wild type, stronger effect = lower value 1.01
